Holding throughout (assay): NCI-60 one-dose screen, 48 h (100 = growth as untreated, 0 = no growth, -100 = all killed)
What all share (conditions): 10 µM unless noted

Assay [1] deals with NCI-H23 lung.
Assay [2] has as its system NCI-H226 lung.
Assay [3] has as its system NCI-H322M lung.
The test system of assay [4] is HOP-62 NSCLC.
Assay [5] concerns NCI-H460 lung.
Assay [6] relates to HOP-92 NSCLC.
Assay [7] deals with NCI-H522 lung.
Assay [8] deals with A549/ATCC NSCLC.
Assay [9] concerns 786-0 renal.
Assay [10] deals with COLO 205 colon.

Drawing on PubChem BioAssay (NCI), this text covers growth for 14 molecules.

Compounds without any hit were thinned out: in the full panel of roughly 83,000, 20% have a hit.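 For each line, cells grew in 96-well plates with the test compound present at a single concentration for 48 hours.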 A number with no mark means an inactive call. Calls of active or inactive are those of the source. The calls were made as follows: active = growth percent below 10; inactive = the rest.

As to `COc1ccc(OC)c(C2OC(c3ccc4ccccc4c3O)=NN2C(C)=O)c1` (stereo not given), the growth was 80% in [1]; 87.1% in assay [2]; 77.5% in [3]; 65.4% in assay [4]; 43% in assay [5]; 54.4% in assay [6]. For the same molecule, the growth in assay [7] was 35.6%; in [8], 56.5%; in [9], 81.9%; in assay [10], 77.1%.

Turning to `Nc1cccc(-c2nc3sccn3c2-c2ccnc(NCCCNS(=O)(=O)c3cccc4ccccc34)n2)c1`, the growth is 44.3% in [1]; 29.8% in assay [2]; 63.5% in assay [3]; 64.3% in assay [4]; 35.5% in assay [5]; 92.4% in assay [6]. Moreover, the growth in assay [7] was 34.9%; in assay [8], 39.2%; in assay [9], 53.9%; in assay [10] it was 24.1%.

Turning to `COc1cc(C2C3=C(COC3=O)Nc3cc4c(cc32)OCO4)cc2c1OCO2` (stereo not given), the growth in assay [1] was 40.3%; in [2], 19.2%; in assay [3] it was 48.5%; in assay [4], 36%; in assay [5], 2.94% (active); in [6], 40.6%. Also, the growth is 5.26% (active) in assay [7], 11.9% in [8], 19.9% in [9] and -51.5% (active) in assay [10].

Turning to `CCN(CC)CCCNc1nccc2ccc(Cl)cc12`, the growth in [1] is 107%; in [2], 97.9%; in assay [3] it was 104%; in assay [4], 96.5%; in assay [5], 103%; in assay [6], 68.1%. For the same molecule, the growth in [7] is 102%; in assay [8] it was 94.9%; in [9] it was 104%; in [10] it was 108%.

Regarding `CN(C)CCN1C(=O)c2ccc3c4c(ccc(c24)C1=O)C(=O)N(CCN=C=S)C3=O`, the growth in assay [1] was -61.7% (active); in assay [2], -94.7% (active); in assay [3], -94.1% (active); in assay [4] it was -96.3% (active); in [5] it was -43.5% (active); in assay [6], -79.5% (active). The growth in [7] was -93.8% (active); in assay [8], -52.8% (active); in assay [9], -81.3% (active); in [10], -87.9% (active).

Consider `CN(C)CCOC(=O)Nc1ccccc1Cl`, for which the growth in assay [1] is 98.3%; in [2], 106%; in assay [3] it was 104%; in [4], 101%; in assay [5], 105%; in [6], 89.2%. For the same molecule, the growth was 106% in assay [7], 112% in [8], 100% in assay [9] and 113% in assay [10].

On to `NC(=N\N=C/c1ccc(O)cc1)/C(N)=N\N=C/c1ccc(O)cc1`, for which the growth in assay [1] was 90.9%; in assay [2], 101%; in assay [3], 77.5%; in assay [4], 79.3%; in [5], 35.9%; in assay [6], 79%. Also, the growth in assay [7] was 31.4%; in assay [8], 52.5%; in assay [9], 52.6%; in assay [10], 124%.

Turning to `O=[N+]([O-])c1ccc(Sc2ncccn2)c([N+](=O)[O-])c1`, the growth in assay [1] is 53.5%; in assay [2], 96.3%; in assay [3], 97.7%; in [4], 94.6%; in [5], 95.4%; in assay [6], 18%. The growth in assay [7] is -50.1% (active); in assay [8], 67.9%; in [9], 61.3%; in [10] it was 21%.

For the molecule `Cc1ccc(S(=O)(=O)NCCCNc2cc(-c3cn(C(C)(C)C)nc3-c3cccc(O)c3)ccn2)cc1`, the growth is 77% in assay [1]; 54.6% in assay [2]; 87.9% in assay [3]; 85.1% in assay [4]; 29.9% in [5]; 71% in assay [6]. In addition, the growth in assay [7] was 53%; in assay [8], 59.6%; in [9], 56.6%; in assay [10], 8.53% (active).

Turning to `COc1ccc(-c2c(N)n[nH]c2-c2cc(OC)c(OC)c(OC)c2)cc1`, the growth in assay [1] is 36.9%; in assay [2], 82.7%; in assay [3], 43.9%; in assay [4], 41.1%; in assay [5], 6.89% (active); in assay [6], 70.1%. In addition, the growth in assay [7] was -21.3% (active); in assay [8], 25.9%; in assay [9], 33.7%; in assay [10], 4.54% (active).

For the molecule `NC(N)=Nc1nc2ccccc2o1`, the growth in assay [1] is 108%; in assay [2] it was 107%; in assay [3] it was 106%; in [4], 88.4%; in [5] it was 99.8%; in assay [6] it was -9.02% (active). In addition, the growth in assay [7] was 107%; in [8], 109%; in assay [9], 109%; in [10], 138%.

Regarding `COc1ccc(-c2cnoc2-c2ccc(OC)cc2O)cc1`, the growth in [1] is 29.9%; in [2] it was 78.8%; in assay [3], 74.6%; in [4] it was 36.9%; in [5], 7.27% (active); in [6], 52.1%. Besides, the growth in [7] was -16% (active); in assay [8], 40.9%; in assay [9] it was 44.5%; in assay [10] it was 72.4%.

Turning to `O=S1(=O)CCC(N(/N=C/c2ccco2)c2ccccc2)C1` (stereo not given), the growth in assay [1] is 102%; in assay [2], 104%; in assay [3], 102%; in [4] it was 104%; in [5], 107%; in [6] it was 96.5%. The growth in [7] was 95.5%; in assay [8], 97.9%; in assay [9] it was 103%; in [10], 117%.

On to `C/C=C(\C)C(C(=O)NC1CCCCC1)N(C(=O)C1CCc2cc(F)ccc2O1)c1ccc(Cl)cc1` (stereo not given), for which the growth in assay [1] was 103%; in assay [2], 93.7%; in assay [3], 110%; in [4] it was 93.6%; in assay [5], 104%; in assay [6] it was 108%. For the same molecule, the growth in [7] was 92%; in [8], 96.2%; in assay [9], 101%; in [10], 106%.
